For 36 compounds, Potency results are on record in PubChem BioAssay (NCATS).

Records with an inconclusive call do not appear. Entries that show only a call come without a potency. Active and inactive are the calls of the source. Calls come from the whole dose curve; as a rule, active = well fitted inhibition curve with a large enough effect; inconclusive = small, poorly fitted or top-dose-only effect, or effect the other way; inactive = flat fitted curve, though single readings scatter.
Potency is the fitted concentration of half-maximal effect.

In this experiment the target is ATP-dependent 6-phosphofructokinase (Trypanosoma brucei brucei) (UniProt O15648). The experiment in a line: qHTS Assay to Find Inhibitors of T. brucei phosphofructokinase: hit validation (AID 492961). The following applies: T. brucei PFK, ADP-Glo luminescence; series mostly up to 51.4 µM. The gist of the method: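 Luminescence from ADP-Glo reports ADP generated as T. brucei PFK (1.25 nM) phosphorylates 0.5 mM fructose-6-phosphate using 0.1 mM ATP. Reactions ran 45 min at room temperature, pH 8.0.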
Chain of ATP-dependent 6-phosphofructokinase (Trypanosoma brucei brucei) (O15648 whole entry, looked up): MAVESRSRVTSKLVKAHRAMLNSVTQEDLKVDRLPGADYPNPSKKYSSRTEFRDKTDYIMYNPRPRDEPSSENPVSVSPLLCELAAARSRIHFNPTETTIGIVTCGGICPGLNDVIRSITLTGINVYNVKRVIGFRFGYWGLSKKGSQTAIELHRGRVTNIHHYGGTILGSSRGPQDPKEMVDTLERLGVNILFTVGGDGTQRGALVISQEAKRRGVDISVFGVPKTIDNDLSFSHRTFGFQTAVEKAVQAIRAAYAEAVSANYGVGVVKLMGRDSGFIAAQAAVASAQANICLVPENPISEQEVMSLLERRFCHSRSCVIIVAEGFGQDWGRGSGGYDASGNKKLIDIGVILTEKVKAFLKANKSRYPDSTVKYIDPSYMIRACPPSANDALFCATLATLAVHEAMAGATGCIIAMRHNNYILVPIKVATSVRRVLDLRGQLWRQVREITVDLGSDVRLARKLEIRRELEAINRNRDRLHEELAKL
Background: In qHTS, concentration-response curves come from the screen itself.
For `O=C(OCc1ccccc1)c1ccc(O)cc1`, the Potency entry was “inactive”.
The entry for `S=C1SCN(Cc2ccccc2)CN1Cc1ccccc1` is “inactive”; for `O=C1[O][Bi][O]c2ccccc21` it is “inactive”.
The result for `COc1ccc(/C=C/C(=O)OCCC(C)C)cc1` reads “inactive”.
The result for `CC1=C(/C=C/C(C)=C/C=C/C(C)=C/C(=O)Oc2c(C)c(C)c3c(c2C)CC[C@@](C)(CCC[C@H](C)CCC[C@H](C)CCCC(C)C)O3)C(C)(C)CCC1` reads “inactive”; that for `OC[C@H]1O[C@@](CO)(O[C@H]2O[C@H](CO)[C@@H](O)[C@H](O)[C@H]2O)[C@@H](O)[C@@H]1O`, “inactive”.
On to `S=C=Nc1ccc(N=C=S)cc1`, for which the Potency result was “inactive”.
The entry for `Nc1nccs1` is “inactive”; for `CCN(CC)CCOc1ccc2nc(N(C)C)sc2c1` it is “inactive”; for `NC(=O)[C@@H]1CCCN1C(=O)[C@H](Cc1cnc[nH]1)NC(=O)[C@@H]1CCC(=O)N1` it is “inactive”.
The entry for `CCCCC` is “inactive”; for `CCOC(=O)Cc1ccc(-c2ccccc2)cc1` it is “inactive”.
As to `CCCCCCCCCCCCCCCCCC(=O)OC[C@@H](O)[C@H]1OC[C@H](O)[C@H]1O`, the Potency result is “inactive”.
The entry for `CN1CCc2c(c3ccccc3n2Cc2ccccc2)C1` is “inactive”; for `Cn1c(O)c(N=NC(N)=S)c2ccccc21` it is “inactive”.
The result for `CC(C)[C@@H](N)C(=O)O` reads “inactive”; that for `C=C(C)C1CC=C(C)CC1` (stereo unspecified), “inactive”; that for `Cc1cc(-c2ccc(N=Nc3c(S(=O)(=O)O)cc4cc(S(=O)(=O)O)cc(N)c4c3O)c(C)c2)ccc1N=Nc1c(S(=O)(=O)O)cc2cc(S(=O)(=O)O)cc(N)c2c1O`, 28.2 µM (active).
The entry for `CC1=CCC2CC1C2(C)C` (stereo unspecified) is “inactive”; for `CC(C)NCC(O)COc1ccccc1-n1cccc1` (stereo unspecified) it is “inactive”.
In the case of `O=C(O)Cc1cc(I)c(Oc2ccc(O)c(I)c2)c(I)c1`, the Potency entry is “inactive”.
Consider `O=C(/C=C/c1cccc(F)c1)NC1CC1`, for which the Potency result was “inactive”.
In the case of `CCN(CC)CCC(=O)N1c2ccccc2Sc2ccc(C(F)(F)F)cc21`, the Potency result is “inactive”.
The result for `CCCCC(CC)CCC(CC(C)C)OS(=O)(=O)O` (stereo unspecified) reads “inactive”.
The result for `CC(C)CCC[C@@H](C)[C@H]1CC[C@H]2[C@@H]3CC=C4C[C@@H](O)CC[C@]4(C)[C@H]3CC[C@]12C` reads “inactive”; that for `CCCCCCCCCCCCCCCCCCCCCC(=O)Nc1ccn([C@@H]2O[C@H](CO)[C@@H](O)[C@@H]2O)c(=O)n1`, “inactive”.
`CC(C)(C)CC(C)(C)c1cc(Cc2cc(C(C)(C)CC(C)(C)C)cc(-n3nc4ccccc4n3)c2O)c(O)c(-n2nc3ccccc3n2)c1`: the Potency entry is “inactive”.
The result for `O=C1CCC(=O)N1CO` reads “inactive”.
The result for `OCCCNc1ccccc1` reads “inactive”.
As to `Cc1ncc(C[n+]2csc(CCOP(=O)(O)OP(=O)(O)O)c2C)c(N)n1`, the Potency result is “inactive”.
For `CCCCCCCCCCCC(=O)N(CCO)CCO`, the Potency entry is “inactive”.
The entry for `O=C(c1cc2ccccc2o1)N1CCN(Cc2ccccc2)CC1` is “inactive”.
The entry for `O=C1c2ccccc2CN2C(=O)c3ccccc3CN12` is “inactive”; for `CC12CCC(C1)C(C)(C)C2=O` (stereo unspecified) it is “inactive”.
The result for `CN1C(=O)C[C@@H](C(=O)N[C@@H](Cc2cnc[nH]2)C(=O)N2CCC[C@H]2C(N)=O)NC1=O` reads “inactive”; that for `F[Si-2](F)(F)(F)(F)F`, “inactive”.
